In all, about 5,500 compounds went through this assay and about 2,000 (36%) were called active. Another 18% or so got no clear call; they are omitted. Cut-off read from the data, not from the text of the source: active = normalized growth mostly below about 0.91 (no sharp cut-off); inconclusive = no clear call, values can overlap the other calls; inactive = mostly above about 0.92. Some of the results follow.
Test: chemical genetic growth profiling, strain panel (AID 1159580);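 note: tested at 20 µM; growth read once vehicle control cultures reached saturation at 30 °C; 1 = growth at the plate median or of vehicle wells; lower values mean less growth of the strain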
Conditions: S. cerevisiae deletion strains, growth OD

Measured: normalized growth

O=S(=O)(c1cccc2c(Cl)cccc12)N1CCCNCC1
inactive: locus YAL040C, strain CLN3, hits give low values 0.99 | locus YDR363W, strain ESC2, hits give low values 1 | locus YER002W, strain NOP16, hits give low values 0.988 | locus YGR078C, strain PAC10, hits give low values 0.986 | locus YMR263W, strain SAP30, hits give low values 1 | locus YNL128W, strain TEP1, hits give low values 1.01 | locus YNL175C, strain NOP13, hits give low values 1.03 | locus YNL197C, strain WHI3, hits give low values 1.03 | locus YNL224C, strain SQS1, hits give low values 1.01 | locus YOR083W, strain WHI5 (second series), hits give low values 1.02 | locus YPL241C, strain CIN2, hits give low values 1

Source: PubChem BioAssay AID1159580 (chemical genetic matrix, 2015)
